Source: PubChem BioAssay (NCATS)
Results filed as inconclusive are left out. The source made the active and inactive calls. Unless noted, the call rests on the fitted dose curve; in most records, active means well fitted cell-killing curve with a large enough effect; inconclusive means small, poorly fitted or top-dose-only effect, or effect the other way; inactive means no such curve, though single readings can be large or run the other way.

Key:
[1] = Quantitative High-Throughput drug screen in 47 multiple myeloma cell lines against the NCATS MIPE library collection: PCM6_Riken cell viability assay (AID 1919870); further: nearly all actives have a fitted effect of over 30% in size; further: potency means the concentration at half of the fitted maximal effect
Outline: (§1)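 500 cells/well per myeloma line exposed to pinned MIPE 4.0 compounds for 48 h at 37 °C, 5% CO2. Viability read as ATP by CellTiter-Glo luminescence, normalised to DMSO-only (100%) and media-only (0%) wells.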

[2] = Quantitative High-Throughput drug screen in 47 multiple myeloma cell lines against the NCATS MIPE library collection: RPMI8226_ATCC cell viability assay (AID 1919871); further: nearly all actives have a fitted effect of over 30% in size; further: potency means the concentration at half of the fitted maximal effect
Outline: as §1

[3] = Quantitative High-Throughput drug screen in 47 multiple myeloma cell lines against the NCATS MIPE library collection: KMS11_JCRBsus cell viability assay (AID 1919873); further: nearly all actives have a fitted effect of over 50% in size; further: potency means the concentration at half of the fitted maximal effect
Outline: as §1

[4] = Quantitative High-Throughput drug screen in 47 multiple myeloma cell lines against the NCATS MIPE library collection: KMS28BM_JCRB cell viability assay (AID 1919874); further: nearly all actives have a fitted effect of over 35% in size; further: potency means the concentration at half of the fitted maximal effect
Outline: as §1

[5] = qHTS drug screen for cell cycle checkpoint inhibitors in PARPi-resistant BRCA-mutant ovarian cancer cell lines. (AID 1963452; calls by dose curve); conditions: PEO1/OlaR viability, CellTiter-Glo luminescence, 96 h, stronger effect = lower value
Outline: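 PEO1, PEO4 and PEO1/OlaR ovarian cancer cells, 600 per well, exposed 96 h at 37C to a dilution series. Viability read by CellTiter-Glo luminescence, normalized to DMSO and empty wells; activity summarized as Z-AUC.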

[6] = Quantitative High-Throughput drug screen in 47 multiple myeloma cell lines against the NCATS MIPE library collection: OPM2_DSMZ cell viability assay (AID 1919872); further: nearly all actives have a fitted effect of over 30% in size; further: potency means the concentration at half of the fitted maximal effect
Outline: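 CellTiter-Glo luminescence (ATP) after 48 h compound exposure, 37C/5% CO2; 500 cells/well; MIPE 4.0 approved/investigational drugs pinned in; DMSO = 100%, media only = 0% viability.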

[7] = qHTS for identification of novel therapeutic agents for treatment of microphthalmiaassociated transcription factor (MiT) renal cell carcinoma (RCC) (AID 1963991; calls by dose curve; further: potency means the concentration at half of the fitted maximal effect;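 on z-score: curves scaled with 100% = DMSO viability and 0% = empty wells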); conditions: CellTiter-Glo, 48 h; for z-score: stronger effect = lower value
Outline: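 UOK109/UOK124/UOK145 (TFE3 fusions, three partners); 500 cells/well; MIPE v4.0, 1912 cpds, 11 conc.; 48 h, 37 C; CellTiter-Glo, 15 min RT; lum. Norm.: DMSO 100%, empty 0%.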

[8] = measured here: PEO1 parental Z-AUC
[9] = TFE3-RCC UOK109 viability, measured here: UOK109 Z-AUC
[10] = TFE3-RCC viability, measured here: UOK124 Z-AUC
[11] = TFE3-RCC viability, measured here: UOK145 Z-AUC

SMILES | Potency [1] | Potency [2] | Potency [3] | Potency [4] | Z-AUC [5] | Z-AUC [5, 8] | Z-AUC ([5]; measured here: PEO4 Z-AUC) | Potency [6] | z-score [7, 9] | z-score [7, 10] | z-score [7, 11] | Potency ([7]; TFE3-RCC UOK109 viability, active = Z-AUC below -0.8 in all three lines)
CCOC(=O)c1c(CSc2ccccc2)n(C)c2cc(Br)c(O)c(CN(C)C)c12 | 16.6 µM (active) | 11.8 µM (active) | 18.7 µM (active) | 14.8 µM (active) | 0.838 (inactive) | 0.193 | 0.129 |  |  |  |  | 
Oc1ccc(C=Cc2cc(O)cc(O)c2)cc1 | inactive | 18.7 µM (active) | 16.6 µM (active) | inactive |  |  |  |  |  |  |  | 
CCCCCCOC(=O)N=C(N)c1ccc(NCc2nc3cc(C(=O)N(CCC(=O)OCC)c4ccccn4)ccc3n2C)cc1 | 20.9 µM (active) | 18.7 µM (active) | 18.7 µM (active) | 23.5 µM (active) |  |  |  |  |  |  |  | 
CC[C@H](NC(=O)[C@H](C)NC)C(=O)N1C[C@@H](O)C[C@H]1Cc1c(-c2[nH]c3cc(F)ccc3c2C[C@H]2C[C@H](O)CN2C(=O)[C@H](CC)NC(=O)[C@H](C)NC)[nH]c2cc(F)ccc12 | 5.9 µM (active) | 1.32 µM (active) | inactive | inactive |  |  |  |  |  |  |  | 
CCOC(=O)N1c2ccc(C(F)(F)F)cc2[C@@H](N(Cc2cc(C(F)(F)F)cc(C(F)(F)F)c2)C(=O)OC)C[C@H]1CC | inactive | 9.35 µM (active) |  |  | -1 (inactive) | 0.195 | -0.682 | 9.35 µM (active) | 0.825 | 0.72 | 0.57 | 
COc1cc2c(cc1Cc1cccc(Cl)c1F)c(=O)c(C(=O)O)cn2[C@H](CO)C(C)C | 16.6 µM (active) | 14.8 µM (active) | 2.96 µM (active) | 23.5 µM (active) | 1.07 (inactive) | 0.736 | 0.927 |  |  |  |  | 
CC(C)Oc1cc(Nc2nc(N[C@@H](C)c3ccc(F)cn3)ncc2Cl)[nH]n1 | 7.43 µM (active) | inactive |  |  | -1.59 (inactive) | -1.36 | -0.661 | 16.6 µM (active) |  |  |  | 
Nc1ncnc2c1c(-c1cccc(OCc3ccccc3)c1)cn2C1CC(CN2CCC2)C1 (stereo unspecified) | 26.4 µM (active) | 5.26 µM (active) | 2.96 µM (active) | 2.96 µM (active) | -0.485 (inactive) | -0.126 | -0.746 |  |  |  |  | 
Cc1cnc(-c2cc(N3CCN(C(=O)CCS(C)(=O)=O)CC3)ncc2Cl)c(C)c1 | inactive | inactive |  |  | 0.449 (inactive) | 1.67 | 1.63 | inactive |  |  |  | 
CC[C@H]1OC(=O)[C@H](C)[C@@H](O[C@H]2C[C@@](C)(OC)[C@@H](O)[C@H](C)O2)[C@H](C)[C@@H](O[C@@H]2O[C@H](C)C[C@H](N(C)C)[C@H]2O)[C@](C)(O)C[C@H](C)C(=NOCOCCOC)[C@H](C)[C@@H](O)[C@]1(C)O | inactive | 4.69 µM (active) |  |  |  |  |  | inactive | 1.24 | -0.315 | 0.696 | 
NC(N)=Nc1nc(CSCCC(N)=NS(N)(=O)=O)cs1 | 14.8 µM (active) | inactive | inactive |  |  |  |  |  |  |  |  | 
C#CCN(C)CC1=Cc2ccccc2Oc2ccccc21 | inactive | inactive |  | inactive | -0.343 (inactive) | -0.493 | -0.09 | inactive | -0.41 | 0.413 | -1.17 | 
CCC(=C(c1ccc(O)cc1)c1ccc(OCCNC)cc1)c1ccccc1 | 23.5 µM (active) | 26.4 µM (active) | 8.33 µM (active) | 23.5 µM (active) |  |  |  |  |  |  |  | 
CO[C@H]1/C=C\O[C@@]2(C)Oc3c(C)c(O)c4c(O)c(c(C=NN5CCN(C6CCCC6)CC5)c(O)c4c3C2=O)NC(=O)C(C)=CC=C[C@H](C)[C@H](O)[C@@H](C)[C@@H](O)[C@@H](C)[C@H](OC(C)=O)[C@H]1C | 0.118 µM (active) | 1.18 µM (active) |  |  |  |  |  | 14.8 µM (active) | -1.72 | -2.38 | -2.93 | 0.105 µM (active)
CCC(=C(CC)c1ccc(O)cc1)c1ccc(O)cc1 | 18.7 µM (active) | 29.6 µM (active) | 14.8 µM (active) | 16.6 µM (active) |  |  |  |  |  |  |  | 
CCOC(=O)[C@H](CCc1ccccc1)N[C@@H](C)C(=O)N1CCCC1C(=O)O (stereo partly specified) | 26.4 µM (active) | inactive | inactive | inactive |  |  |  |  |  |  |  | 
Nc1ncnc2c1ncn2[C@@H]1O[C@H](CO)[C@@H](O)[C@@H]1O | 1.18 µM (active) | inactive | 5.26 µM (active) | 0.935 µM (active) | 1.52 (inactive) | 0.934 | 0.856 |  |  |  |  | 
CCN(CCO)CCCOc1ccc2c(Nc3cc(CC(=O)Nc4cccc(F)c4)[nH]n3)ncnc2c1 | inactive | inactive |  | 0.0372 µM (active) | -0.614 (inactive) | -0.629 | -1.66 | inactive | 0.018 | 0.316 | 0.045 | 
CNC1CCC(N(Cc2cccc(-c3ccncc3)c2)C(=O)c2sc3ccccc3c2Cl)CC1 (stereo unspecified) | 8.33 µM (active) | 26.4 µM (active) | 8.33 µM (active) | 18.7 µM (active) | 0.143 (inactive) | 0.312 | 0.329 |  |  |  |  | 
